# Screening results from PubChem.
# Shown is part of a subset that was picked to be rich in hits.
# Sa growth inh – S. aureus growth inhibition at 42 and 30 °C, primary screen, LtaS inhibitor project, RN4220, two temperatures. 170,000 compounds, 0.53% hits. relative growth, % (test concentration not listed). OD600, 20 h, 42 °C; stronger effect = lower value. AID 720641, 2013;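 active = relative growth at most 50% at the other temperature and 20+ points below 30 °C, or under 10% at both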
# S aureus helic – inhibitors of S. aureus replicative helicase, primary screen, biochemical, fluorescence unwinding readout; purified S. aureus helicase, fluorescence unwinding assay; inhibition, % (no concentration beside the values); 120,000 compounds, 0.05% hits; AID 485395, 2010; in the data active = inhibition above about 25%, passing the limit was not always enough;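 note: 0% = mean of negative control wells and 100% = mean of positive control wells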
# * hit, by the source's call; nt = not tested or not shown; ! = repeats disagree.
SMILES,Sa growth inh,S aureus helic
CC(C)CN(CC(C)C)S(=O)(=O)c1ccc(C(=O)O)cc1,92,2
Oc1ccc2ncccc2c1C(Nc1ccccn1)c1ccco1 (centres undefined),44,39
COC(=O)COc1ccccc1C(=O)OC,96,13
CN(C)[C@@H]1C(=O)C(C(=O)NCN2CCCC2)=C(O)[C@@]2(O)C(=O)C3=C(O)c4c(O)cccc4[C@@](C)(O)[C@H]3C[C@@H]12,12,nt
O=C1OC(c2nn3c(-c4ccccc4)nnc3s2)Cc2ccccc21 (centres undefined),106,16
CC1CN(c2ccccc2OC(=O)Nc2ccc(OC(F)(F)F)cc2)CC(C)O1 (centres undefined),3.0*,nt
Cc1nnsc1-c1nnc(SCC(=O)N(c2ccccc2)C2CCCCC2)n1C1CC1,97,nt
CCn1nc(C(=O)O)c(=O)c2cc3c(cc21)OCO3,0.5*,nt
Cc1nc2c(C(=O)NCc3ccccc3)c[nH]n2c(=O)c1Cc1ccccc1Cl,0.7*,nt
Cc1ccc(S(=O)(=O)CCC(=O)c2ccc(O)cc2O)cc1,-0.2*,-8
O=C1C=C2N(c3ccccc3)CCOC2(O)c2ccccc21 (centres undefined),4.8*,11
COc1ccc(CCN(C)c2nc(N)c3c(N)nc(SCC(=O)O)cc3c2C#N)cc1OC,0.7*,-18
COc1c(N2CCNC(C)C2)c(F)cc2c(=O)c(C(=O)O)cn(C3CC3)c12 (centres undefined),-0.9*,nt
Cc1ccc2occ(CC(=O)Nc3ccc(OC(F)F)cc3)c2c1,89,-19
NS(=O)(=O)c1ccc2nc(NC(=O)c3cccc(C(F)(F)F)c3)sc2c1,nt,-6
c1ccc(-c2nnc(Cc3cn4ccsc4n3)o2)cc1,106,6
COc1ccccc1NC(=O)CC(O)(C(F)(F)F)C(F)(F)F,102,20
O=C(NC(=O)c1ccccc1O)c1cccs1,131,nt
Cc1ccc(NC(=O)c2ccc(CNS(=O)(=O)c3ccc4c(c3)C(C)(C)C(=O)N4C)cc2)cc1C,127,nt
O=C(CCc1ccccc1)N/N=C/c1ccncc1,88,8
Cc1ccccc1NCC(=O)N1CCc2ccccc21,111,5
Cc1ccc(C2C3=C(CCCC3=O)N(C)C3=C2C(=O)CCC3)cc1,101,3
CCc1nnc(NC(=O)c2nc(S(=O)(=O)Cc3cccc(C)c3)ncc2Cl)s1,11,nt
CCN(C(=O)Cc1c(C(=O)O)[nH]c2ccc(Cl)cc12)c1ccc(C)c(C)c1,80,6
CC1=C/C(=N/Nc2nc3ccccc3[nH]2)CC(C)(C)C1,-0.4*,15
SMILES,Sa growth inh,S aureus helic
CCOc1ccc(C(=O)C(C)Sc2nnnn2-c2ccc(OC)cc2)cc1 (centres undefined),105,29*
O=C(c1ccccc1)N1CCCC(c2nc3c(nnn3Cc3ccc(F)cc3F)c(=O)[nH]2)C1 (centres undefined),91,nt
CCOC(=O)Oc1cc2oc(=O)sc2cc1Cl,4.9*,32
Oc1cc2c(cc1C(c1ccc(C(F)(F)F)cc1)N1CCOCC1)OCO2 (centres undefined),0,nt
CCc1c(C)sc2c1CCN(Cc1ccccc1)C2c1ccccc1 (centres undefined),-1.1*,nt
COc1cc(C)c(Cc2cnc(N)nc2N)cc1OC,-0.2*,nt
COc1ccc(NC(=O)CCN2CCN(C3c4ccccc4-c4ccccc43)CC2)cc1,104,6
O=C(COC(=O)C1(c2ccccc2)CC1)Nc1nnc(-c2ccccc2)o1,-0.5*,13
Cc1ccccc1N1C(=O)C(Oc2ccc(Cl)cc2)C1CNC(C)C (centres undefined),102,14
COC(=O)c1ccc(C(c2c(N)n(CC(C)C)c(=O)[nH]c2=O)N2CCN(S(=O)(=O)c3ccc(C)cc3)CC2)cc1 (centres undefined),101,31
O=C(NCc1cccnc1)/C(=C\c1ccc(Br)cc1)S(=O)(=O)c1ccccc1,-1.3*,10
CCC[C@@H]1C[C@@H](C(=O)N[C@H]([C@H]2O[C@H](SC)[C@H](O)[C@@H](O)[C@H]2O)[C@H](C)O)N(C)C1,0.0*,nt
COC(=O)CNC(c1ccccc1)c1cc(Br)ccc1NC(=O)c1ccc(Cl)cc1 (centres undefined),101,nt
O=C(OCC(F)(F)C(F)F)c1ccc(O)cc1,98,9
Cc1ccccc1Cc1c(C)nc2c(-c3ccccc3)c(C)[nH]n2c1=O,0.5*,nt
N#Cc1ccc(/C=N/c2oc(-c3ccco3)c(-c3ccco3)c2C#N)cc1,100,-30
Cc1cc(C)cc(Nc2nc3cc(Cl)c(Cl)cc3nc2-n2nc(C)cc2C)c1,104,nt
Cc1nc(SCC(=O)O)c(C#N)cc1C(=O)Nc1ccccc1,81,-10
O=S(=O)(c1ccccc1)c1nc(-c2ccc(F)cc2)oc1NCc1ccccc1,121,nt
O=C(Nc1ccc(Cl)cc1)Nc1ncnc2nc[nH]c12,78,-9
CCn1c(O)c(N=NC(=O)Nc2ccc(Cl)c(Cl)c2)c2ccccc21,-0.8*,13
Cc1cc(N2CCCCC2)nc(N2CCOCC2)n1,113,-6
C=C1c2cccc(O)c2C(O)=C2C(=O)[C@]3(O)C(O)=C(C(N)=O)C(=O)[C@@H](N(C)C)[C@@H]3[C@@H](O)[C@H]12,0.1*,nt
CCOc1ccc(NC(=S)NCCCn2ccnc2)cc1,97,5
COc1cc2c(C#N)c(N(C)CCc3ccc(OC)c(OC)c3)nc(N)c2c(N)n1,69,-19
